Molecules are shown by their SMILES. For some assays here: Entries with a potency or affinity are not part of this list.

Common to all, as to set-up: scale not given: direction of the effect not stated beside the values
The target of experiment [1] is Protein translocase subunit SecA (Escherichia coli (strain K12)) (UniProt P10408). The experiment in a line: Assay to Identify E. coli SecA ATPase Inhibitors. The format is functional. As to conditions: 30 µM.
The target in experiment [2] is T1, Ubiquitin-activating enzyme e1, putative (Leishmania donovani (strain BPK282A1)) (UniProt E9BSI1).
T1 sequence (whole entry): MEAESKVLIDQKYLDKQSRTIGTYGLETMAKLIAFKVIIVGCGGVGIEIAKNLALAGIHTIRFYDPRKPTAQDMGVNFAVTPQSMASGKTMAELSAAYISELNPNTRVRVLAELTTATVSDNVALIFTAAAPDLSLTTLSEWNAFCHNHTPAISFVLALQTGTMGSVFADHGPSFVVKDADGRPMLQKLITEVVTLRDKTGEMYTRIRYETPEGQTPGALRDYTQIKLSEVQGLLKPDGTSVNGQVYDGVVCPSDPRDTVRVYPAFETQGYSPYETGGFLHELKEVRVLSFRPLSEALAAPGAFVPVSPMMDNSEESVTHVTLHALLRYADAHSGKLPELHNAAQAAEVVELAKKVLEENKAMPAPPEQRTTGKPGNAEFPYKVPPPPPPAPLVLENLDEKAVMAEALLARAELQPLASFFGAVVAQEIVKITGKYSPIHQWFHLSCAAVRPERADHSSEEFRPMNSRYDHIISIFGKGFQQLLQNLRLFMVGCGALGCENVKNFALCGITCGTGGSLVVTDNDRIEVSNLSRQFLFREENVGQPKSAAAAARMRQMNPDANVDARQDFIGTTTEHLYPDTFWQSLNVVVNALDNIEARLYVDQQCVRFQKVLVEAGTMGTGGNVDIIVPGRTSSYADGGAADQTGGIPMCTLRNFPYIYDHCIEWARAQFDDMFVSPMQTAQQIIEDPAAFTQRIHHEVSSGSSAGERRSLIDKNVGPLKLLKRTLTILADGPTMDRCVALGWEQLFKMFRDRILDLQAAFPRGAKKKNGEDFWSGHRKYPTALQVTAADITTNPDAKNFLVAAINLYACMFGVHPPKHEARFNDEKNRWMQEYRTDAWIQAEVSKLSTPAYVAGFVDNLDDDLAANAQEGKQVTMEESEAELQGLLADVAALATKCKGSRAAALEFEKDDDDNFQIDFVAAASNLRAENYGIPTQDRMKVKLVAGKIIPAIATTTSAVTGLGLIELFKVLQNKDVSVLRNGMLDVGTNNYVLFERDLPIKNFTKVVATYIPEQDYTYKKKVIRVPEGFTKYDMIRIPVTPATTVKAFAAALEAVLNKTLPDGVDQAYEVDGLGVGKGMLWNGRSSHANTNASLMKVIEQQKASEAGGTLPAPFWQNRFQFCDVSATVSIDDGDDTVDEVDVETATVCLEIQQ
Briefly: Leishmania donovani Ubiquitin Activating Enzyme (LdE1). The format is functional. As to conditions: 30 µM.

Experiment [3] deals with T2, Aspartate--tRNA(Asp/Asn) ligase (Mycobacterium tuberculosis (strain ATCC 25618 / H37Rv)) (UniProt P9WFW3).
T2 sequence (whole entry): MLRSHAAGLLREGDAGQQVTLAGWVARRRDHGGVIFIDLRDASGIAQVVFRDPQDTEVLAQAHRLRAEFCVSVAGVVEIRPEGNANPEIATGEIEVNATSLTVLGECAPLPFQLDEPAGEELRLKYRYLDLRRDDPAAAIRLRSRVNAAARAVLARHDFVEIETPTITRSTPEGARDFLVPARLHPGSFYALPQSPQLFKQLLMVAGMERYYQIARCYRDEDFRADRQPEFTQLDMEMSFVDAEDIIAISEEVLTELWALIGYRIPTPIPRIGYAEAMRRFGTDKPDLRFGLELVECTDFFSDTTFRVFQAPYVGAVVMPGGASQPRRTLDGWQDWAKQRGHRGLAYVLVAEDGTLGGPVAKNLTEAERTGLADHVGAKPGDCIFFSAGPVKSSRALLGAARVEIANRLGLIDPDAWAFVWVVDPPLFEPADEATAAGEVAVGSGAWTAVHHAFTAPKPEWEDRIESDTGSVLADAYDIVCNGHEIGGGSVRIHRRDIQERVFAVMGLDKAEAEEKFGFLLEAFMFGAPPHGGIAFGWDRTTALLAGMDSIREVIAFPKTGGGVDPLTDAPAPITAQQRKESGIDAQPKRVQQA
Briefly: Assay for Asp RNA synthetase-1 from Mycobacterium tuberculosis. The format is functional. As to conditions: 30 µM.

Experiment [4] deals with AMP-activated protein kinase, AMPK (Homo sapiens) (UniProt P54646+O43741+P54619+Q9UGJ0+Q9Y478+Q13131+Q9UGI9). Briefly: AMP-dependent Kinase enzyme assay. An in vitro enzyme assay that detects ADP turnover that is directly proportional to AMPK activity. This uses naive AMPK that is activated during the assay with MK-8722. The format is functional. As to conditions: 30 µM.

In experiment [5] the target is Sialic acid-binding Ig-like lectin 9 (Homo sapiens) (UniProt Q9Y336). Briefly: Hs-Siglec9 ALPHAscreen SOP 20170721. As to conditions: 10 µM. In general terms: In Alpha technology, singlet oxygen from a donor bead excites a nearby acceptor bead.
The subject of another experiment is Trypanosoma cruzi. Briefly: Trypanosoma cruzi phosphomannomutase and mannose-1-phosphate guanylyltransferase assay. The format is functional. As to conditions: 10 µM.
Experiment [6] deals with T3, Arginase-2, mitochondrial (Homo sapiens) (UniProt P78540).
T3 sequence (whole entry): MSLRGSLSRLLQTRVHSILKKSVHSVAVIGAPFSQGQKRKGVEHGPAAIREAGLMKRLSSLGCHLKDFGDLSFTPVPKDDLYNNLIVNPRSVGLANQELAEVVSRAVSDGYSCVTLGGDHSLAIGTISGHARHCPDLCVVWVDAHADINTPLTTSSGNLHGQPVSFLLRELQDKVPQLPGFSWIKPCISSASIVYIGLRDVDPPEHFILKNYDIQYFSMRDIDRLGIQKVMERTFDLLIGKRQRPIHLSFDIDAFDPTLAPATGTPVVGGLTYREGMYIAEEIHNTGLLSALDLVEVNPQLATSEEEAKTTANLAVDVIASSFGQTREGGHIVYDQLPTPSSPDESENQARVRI
The experiment in a line: in vitro enzyme assay to detect the production of urea directly proportional to the activity of Arginase II. Further: in the data most compounds retested in dose-response had high values. The format is functional. As to conditions: 33.3 µM.

Experiment [7] deals with T4, Proteasome subunit beta (Trypanosoma cruzi) (UniProt O96673).
T4 sequence (whole entry): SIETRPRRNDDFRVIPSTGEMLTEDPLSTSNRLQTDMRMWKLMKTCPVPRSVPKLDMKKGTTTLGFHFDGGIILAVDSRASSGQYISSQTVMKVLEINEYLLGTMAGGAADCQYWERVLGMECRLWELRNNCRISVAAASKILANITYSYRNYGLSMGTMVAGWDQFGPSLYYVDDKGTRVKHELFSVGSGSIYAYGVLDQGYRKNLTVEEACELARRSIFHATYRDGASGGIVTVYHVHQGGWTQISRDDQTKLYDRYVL
Briefly: Trypanosoma cruzi proteasome chymotrypsin-like activity (TcProtChymo) assay. Further: in the data most compounds retested in dose-response had high values. As to conditions: 9.37 µM. The format is functional.

The species entered for another experiment is Homo sapiens. Briefly: To identify inhibition of the IFN signalling (Jak-Stat) pathway via expression of an eGFP reporter gene under the control of an IFN-stimulated response element (ISRE) containing MxA promoter. The format is functional. As to conditions: 30 µM.
The target in experiment [8] is Shiga toxin 2 (Escherichia coli O157:H7) (UniProt P09385+P09386). Briefly: E. coli 0.157:H7 Shiga Toxin SOP - stx2 screening assay. As to conditions: 30 µM. The format is functional.
For experiment [9], the target named is T5, Tyrosyl-tRNA synthetase, putative (Trypanosoma cruzi (strain CL Brener)) (UniProt Q4DSP6).
T5 sequence (whole entry): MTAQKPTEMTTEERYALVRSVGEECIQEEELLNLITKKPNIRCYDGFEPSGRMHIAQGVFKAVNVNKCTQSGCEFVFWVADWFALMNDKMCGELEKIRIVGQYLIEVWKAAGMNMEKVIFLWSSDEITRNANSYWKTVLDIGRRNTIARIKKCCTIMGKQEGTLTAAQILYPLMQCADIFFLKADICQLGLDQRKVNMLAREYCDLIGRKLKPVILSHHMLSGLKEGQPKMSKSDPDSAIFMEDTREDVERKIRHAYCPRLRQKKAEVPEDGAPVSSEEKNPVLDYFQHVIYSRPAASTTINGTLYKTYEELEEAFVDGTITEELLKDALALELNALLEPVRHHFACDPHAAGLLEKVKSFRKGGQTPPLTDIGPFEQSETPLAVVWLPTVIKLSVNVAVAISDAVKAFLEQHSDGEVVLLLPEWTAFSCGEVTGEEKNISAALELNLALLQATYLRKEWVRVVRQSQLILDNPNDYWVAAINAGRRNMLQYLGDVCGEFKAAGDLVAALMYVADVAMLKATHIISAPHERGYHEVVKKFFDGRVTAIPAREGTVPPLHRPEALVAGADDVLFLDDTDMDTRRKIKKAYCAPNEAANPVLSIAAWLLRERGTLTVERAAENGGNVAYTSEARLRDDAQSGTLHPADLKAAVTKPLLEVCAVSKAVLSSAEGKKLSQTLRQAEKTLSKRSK
Briefly: Trypanosoma cruzi tyrosyl tRNA synthetase (TcYRS) _High Tyrosine SOP. Further: in the data most compounds retested in dose-response had high values. The format is functional. As to conditions: 30 µM.

The target of experiment [10] is T5, Tyrosyl-tRNA synthetase, putative (Trypanosoma cruzi (strain CL Brener)). The experiment in a line: Trypanosoma cruzi tyrosyl tRNA synthetase (TcYRS) SOP. The format is functional. As to conditions: 30 µM.
Experiment [11] addresses Chromo domain-containing protein 1 (Saccharomyces cerevisiae (strain ATCC 204508 / S288c) (Baker's yeast)) (UniProt P32657). The experiment in a line: ScCHD-1 Enzyme Inhibition Assay. Further: in the data most compounds retested in dose-response had high values. The format is functional. As to conditions: 30 µM.

Protein translocase subunit SecA (Escherichia coli (strain K12)), sequence (P10408 whole entry): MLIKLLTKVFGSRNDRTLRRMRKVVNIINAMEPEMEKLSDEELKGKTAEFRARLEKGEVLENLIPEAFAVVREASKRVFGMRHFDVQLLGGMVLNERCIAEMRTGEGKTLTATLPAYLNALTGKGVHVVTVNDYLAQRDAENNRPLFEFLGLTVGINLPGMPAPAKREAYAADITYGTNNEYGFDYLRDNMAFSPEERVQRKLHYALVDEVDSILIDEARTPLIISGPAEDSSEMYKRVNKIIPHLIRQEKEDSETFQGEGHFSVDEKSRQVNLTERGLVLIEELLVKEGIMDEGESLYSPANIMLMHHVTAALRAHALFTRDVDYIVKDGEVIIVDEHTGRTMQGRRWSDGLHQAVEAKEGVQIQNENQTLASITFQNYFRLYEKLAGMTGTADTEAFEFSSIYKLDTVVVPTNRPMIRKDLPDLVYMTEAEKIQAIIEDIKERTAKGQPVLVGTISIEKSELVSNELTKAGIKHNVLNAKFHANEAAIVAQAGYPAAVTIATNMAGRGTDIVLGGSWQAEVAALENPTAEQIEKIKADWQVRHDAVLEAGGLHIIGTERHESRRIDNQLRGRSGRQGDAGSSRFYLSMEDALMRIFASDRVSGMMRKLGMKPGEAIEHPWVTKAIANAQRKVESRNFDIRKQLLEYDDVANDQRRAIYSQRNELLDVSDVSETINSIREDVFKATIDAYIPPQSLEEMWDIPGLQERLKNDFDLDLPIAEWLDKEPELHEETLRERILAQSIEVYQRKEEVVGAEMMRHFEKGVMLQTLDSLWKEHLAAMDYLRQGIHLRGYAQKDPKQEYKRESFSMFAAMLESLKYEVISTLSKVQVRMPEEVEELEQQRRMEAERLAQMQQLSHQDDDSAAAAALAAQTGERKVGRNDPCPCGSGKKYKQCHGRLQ
Sialic acid-binding Ig-like lectin 9 (Homo sapiens), sequence (Q9Y336 whole entry): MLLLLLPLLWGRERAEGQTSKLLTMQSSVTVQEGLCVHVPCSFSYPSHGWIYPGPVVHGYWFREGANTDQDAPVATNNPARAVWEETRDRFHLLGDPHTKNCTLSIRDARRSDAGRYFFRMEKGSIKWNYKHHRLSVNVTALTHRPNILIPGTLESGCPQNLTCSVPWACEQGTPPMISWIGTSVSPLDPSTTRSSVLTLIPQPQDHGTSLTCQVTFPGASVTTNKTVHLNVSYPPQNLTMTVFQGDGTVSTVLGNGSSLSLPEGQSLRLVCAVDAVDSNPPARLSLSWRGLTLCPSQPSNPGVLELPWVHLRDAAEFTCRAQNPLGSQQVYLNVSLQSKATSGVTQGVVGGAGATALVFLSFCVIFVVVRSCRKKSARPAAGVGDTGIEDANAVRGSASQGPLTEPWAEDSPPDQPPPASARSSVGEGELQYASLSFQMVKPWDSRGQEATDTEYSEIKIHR
Chromo domain-containing protein 1 (Saccharomyces cerevisiae (strain ATCC 204508 / S288c) (Baker's yeast)), sequence (P32657 whole entry, the tested form may be a part): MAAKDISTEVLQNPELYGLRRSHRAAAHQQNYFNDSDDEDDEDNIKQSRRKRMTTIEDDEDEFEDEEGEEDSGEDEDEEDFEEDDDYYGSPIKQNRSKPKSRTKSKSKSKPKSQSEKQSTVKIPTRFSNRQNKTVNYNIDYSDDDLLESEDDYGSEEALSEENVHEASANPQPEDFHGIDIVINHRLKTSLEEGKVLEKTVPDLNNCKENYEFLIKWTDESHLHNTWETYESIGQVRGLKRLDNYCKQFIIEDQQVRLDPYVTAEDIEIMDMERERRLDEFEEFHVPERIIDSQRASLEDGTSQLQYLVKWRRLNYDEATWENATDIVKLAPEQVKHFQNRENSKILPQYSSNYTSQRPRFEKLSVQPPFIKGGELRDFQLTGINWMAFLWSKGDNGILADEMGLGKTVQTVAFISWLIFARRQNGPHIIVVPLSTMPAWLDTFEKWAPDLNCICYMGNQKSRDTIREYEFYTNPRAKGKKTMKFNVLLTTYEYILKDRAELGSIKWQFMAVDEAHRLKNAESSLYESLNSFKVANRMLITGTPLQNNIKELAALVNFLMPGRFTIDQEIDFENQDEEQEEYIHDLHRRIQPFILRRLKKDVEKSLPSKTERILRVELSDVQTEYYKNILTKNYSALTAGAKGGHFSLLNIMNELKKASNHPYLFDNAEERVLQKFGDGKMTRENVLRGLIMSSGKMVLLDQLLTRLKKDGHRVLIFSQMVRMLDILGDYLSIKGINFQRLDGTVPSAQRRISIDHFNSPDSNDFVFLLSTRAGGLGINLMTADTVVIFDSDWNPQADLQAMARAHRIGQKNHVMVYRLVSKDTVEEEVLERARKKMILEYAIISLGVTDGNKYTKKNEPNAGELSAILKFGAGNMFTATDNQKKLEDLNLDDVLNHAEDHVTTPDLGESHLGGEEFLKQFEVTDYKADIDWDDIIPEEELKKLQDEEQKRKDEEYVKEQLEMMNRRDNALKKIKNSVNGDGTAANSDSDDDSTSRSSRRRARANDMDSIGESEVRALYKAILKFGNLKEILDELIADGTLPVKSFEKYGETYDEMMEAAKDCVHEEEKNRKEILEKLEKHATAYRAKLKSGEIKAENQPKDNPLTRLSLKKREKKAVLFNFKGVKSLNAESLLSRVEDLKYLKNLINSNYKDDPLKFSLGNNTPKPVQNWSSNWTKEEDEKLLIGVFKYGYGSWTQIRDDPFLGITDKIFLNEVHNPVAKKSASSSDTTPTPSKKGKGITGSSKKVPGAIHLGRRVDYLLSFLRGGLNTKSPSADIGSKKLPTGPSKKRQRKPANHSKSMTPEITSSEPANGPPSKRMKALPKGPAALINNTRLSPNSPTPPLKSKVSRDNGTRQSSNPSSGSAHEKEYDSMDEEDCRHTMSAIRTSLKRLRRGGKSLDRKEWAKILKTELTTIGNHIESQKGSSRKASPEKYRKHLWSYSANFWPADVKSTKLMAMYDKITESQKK

For `Cc1cc(CN2CC[C@H]3OCC[C@@]3(C(=O)NC(C)C)C2)no1`, the Percent Effect is -1.37% in experiment [1]; 15.6% in [2]; 0.364% in [3]; 0.843% in [4]; 5.07% in experiment [5]; 0.888% in the experiment on Trypanosoma cruzi. Besides, the Percent Effect in experiment [6] was 4.52%; in experiment [7] it was 10.4%; in the experiment listed under Homo sapiens, 16.3%; in experiment [8], -28.2%; in experiment [9], 5.29%; in experiment [10] it was 11.5%. In [11], the Percent Effect is -5.46%.
Consider `O=C1CSC(c2ccsc2)c2sccc2N1` (stereo not given), for which the Percent Effect in experiment [1] is -4.83%; in experiment [2] it was -57.3%; in experiment [3], 4.27%; in experiment [4], 7.24%; in [5], 10.3%; with Trypanosoma cruzi it was -3.34%. Moreover, the Percent Effect in experiment [6] is -4.4%; in experiment [7], 7.21%; in the experiment filed under Homo sapiens, 6.1%; in experiment [8], 5.43%; in experiment [9], -1.06%; in experiment [10], -2.56%. The Percent Effect in experiment [11] was determined as 106%.
Take `Cc1cnc(N2CCCC3(CCCN(C)C3)C2)nc1` (stereo not given): the Percent Effect was -4.89% in [1]; 0% in experiment [2]; -0.912% in experiment [3]; 0.0306% in experiment [4]; 4.33% in [5]; 3.37% in the experiment on Trypanosoma cruzi. The Percent Effect in [6] is -6.79%; in experiment [7] it was 8.82%; in the experiment listed under Homo sapiens it was -22.4%; in [8] it was 7.25%; in experiment [9], -2.08%; in experiment [10] it was 8.64%. In addition, in experiment [11], the Percent Effect is -5.6%.
`O=C1N(c2cncnc2)CCC12CCCN(Cc1ccccn1)C2` (stereo not given): the Percent Effect in experiment [1] was -4%; in [2] it was 5.2%; in [3], 3.89%; in experiment [4], 3.31%; in experiment [5] it was 8.64%; in the experiment on Trypanosoma cruzi it was -1.28%. Moreover, the Percent Effect in [6] was 2.76%; in experiment [7], 2.5%; in the experiment filed under Homo sapiens, -1.38%; in [8] it was -38.2%; in [9], 4.3%; in [10] it was 8.64%. In addition, the Percent Effect in [11] was found to be 0.251%.
Take `c1cnc(N2CCCC3(CCN(Cc4ccncc4)C3)C2)nc1` (stereo not given): the Percent Effect in experiment [1] was -2.54%; in experiment [2] it was 8.11%; in experiment [3] it was 4.42%; in experiment [4], 2.74%; in experiment [5], -7%; with Trypanosoma cruzi, -1.66%. For the same molecule, the Percent Effect is -6.69% in experiment [6]; 24.7% in experiment [7]; -1.82% in the experiment listed under Homo sapiens; 1.1% in experiment [8]; 1.08% in experiment [9]; 15.4% in experiment [10]. Besides, the Percent Effect in [11] was -3.48%.

These data come from ChEMBL document CHEMBL3988442, “University of Dundee, Small-Polar-MMV Screening Library” (2021).
